Source: PubChem BioAssay (NCATS)
The source made the active and inactive calls. Where a call stands in place of a potency, no number is given. The call rests on the fitted dose curve; in most records, active means well fitted curve in the direction sought with a large enough effect; inconclusive means small, poorly fitted or top-dose-only effect, or another doubt; inactive means no such curve, though single readings can be large; an effect the other way counts as inactive or inconclusive.

Assay: Cellular Toxicity (caspase-3) HUV-EC-C (AID 656)
Settings: HUV-EC-C cells, caspase-3 activation (apoptosis); series mostly up to 92.2 µM
In short: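 Luminescent Caspase-Glo 3/7 readout after 16 h, 37 °C compound exposure of HUV-EC-C endothelial cells, 1000 per well, complete medium. AC50 derived by Hill fitting, with DMSO as baseline and 100 uM tamoxifen as full activation.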

| SMILES | Potency |
| --- | --- |
| CCCCCCc1ccc(-c2ccc(C#N)cc2)cc1 | inactive |
| Nc1cnn([C@@H]2O[C@H](CO)[C@@H](O)[C@H]2O)c(=O)n1 | inactive |
| CCCCCCCCOc1ccc(C(=O)O)cc1 | inactive |
| Oc1c(Cl)cc(Cl)c(Cl)c1Cl | inactive |
| CC(C)OCC1CO1 (configuration not stated) | inactive |
| C/C(Cl)=C/CCl | inactive |
| CCCCNCC | inactive |
| O=c1[nH]ncc2ccccc12 | inactive |
| c1ccc(COCc2ccccc2)cc1 | inactive |
| O=[N+]([O-])c1cccc(I)c1 | inactive |
| Nc1ccc2c(c1)C(=O)c1ccccc1C2=O | inactive |
| c1ccc2c(c1)ccc1ccccc12 | inactive |
| Nc1ccc(N=Nc2ccccc2)c(N)c1 | inactive |
| Cc1ccc(C(=O)O)cc1[N+](=O)[O-] | inactive |
| COc1ccc([N+](=O)[O-])cc1N | inactive |
| OCC(CO)(CBr)CBr | inactive |
| Nc1cc(C(=O)O)c(O)c(S(=O)(=O)O)c1 | inactive |
| Oc1ccc2c(c1)OCO2 | inactive |
| c1ccncc1 | inactive |
| CC(=O)OC1CC(C)OC(C)O1 (configuration not stated) | inactive |

| SMILES | Potency |
| --- | --- |
| O=C(OCc1ccccc1)c1ccccc1O | inactive |
| C/C=C/C=C/C=O | inactive |
| CCN(CC)c1ccc2c(C)cc(=O)oc2c1 | inactive |
| c1c[nH]cn1 | inactive |
| c1ccc(SCCSc2ccccc2)cc1 | inactive |
| O=C(O)/C=C/c1ccc(/C=C/C(=O)O)cc1 | inactive |
| CCCCOC(=O)COc1ccc(Cl)cc1Cl | inactive |
| CC(=O)OC(C(=O)c1ccccc1)c1ccccc1 (configuration not stated) | inactive |
| CCCCCCN | inactive |
| CC(=O)Nc1cccc(C)c1 | inactive |
| CCC(Cl)CC(Cl)C(Cl)C(Cl)C(Cl)C(C)Cl (configuration not stated) | inactive |
| COc1ccc(C)cc1N | inactive |
| CCc1ccc(C(c2ccc(CC)cc2)C(Cl)Cl)cc1 | inactive |
| C[C@@H]1CC2(OC(O)[C@]3(C)O[C@H]23)O[C@H]2C[C@@]3(C)[C@@H]4CC[C@H]5C(C)(C)C(O[C@@H]6OC[C@@H](O)[C@H](O)[C@H]6O)CC[C@@]56C[C@@]46CC[C@]3(C)[C@@H]12 (some centres not stated) | inactive |
| O=[N+]([O-])c1ccccc1Nc1ccccc1 | inactive |
| C=CC1CO1 (configuration not stated) | inactive |
| COc1cc(-c2ccc(N=C=O)c(OC)c2)ccc1N=C=O | inactive |
| CCOC(=O)C1OC1c1ccccc1 (configuration not stated) | inactive |
| COc1ccc(C(=O)Nc2ccccc2)cc1[N+](=O)[O-] | inactive |

Assay: Cellular Toxicity (caspase-3) SHSY5Y (AID 657)
Settings: SH-SY5Y caspase-3 activation; series mostly up to 91.7 µM
In short: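 Luminescent Caspase-Glo 3/7 read-out, 1 hr room temperature, follows 16 hours of compound treatment of SH-SY5Y cells at 37 °C. Normalization: DMSO basal, 10 uM staurosporine as 100%; AC50 values from Hill-equation concentration-response fits.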

| SMILES | Potency |
| --- | --- |
| CCCCCCc1ccc(-c2ccc(C#N)cc2)cc1 | inactive |
| Nc1cnn([C@@H]2O[C@H](CO)[C@@H](O)[C@H]2O)c(=O)n1 | inactive |
| CCCCCCCCOc1ccc(C(=O)O)cc1 | inactive |
| Oc1c(Cl)cc(Cl)c(Cl)c1Cl | inactive |
| CC(C)OCC1CO1 (configuration not stated) | inactive |
| C/C(Cl)=C/CCl | inactive |
| CCCCNCC | inactive |
| O=c1[nH]ncc2ccccc12 | inactive |
| c1ccc(COCc2ccccc2)cc1 | inactive |
| O=[N+]([O-])c1cccc(I)c1 | inactive |
| Nc1ccc2c(c1)C(=O)c1ccccc1C2=O | inactive |
| c1ccc2c(c1)ccc1ccccc12 | inactive |
| Nc1ccc(N=Nc2ccccc2)c(N)c1 | inactive |
| Cc1ccc(C(=O)O)cc1[N+](=O)[O-] | inactive |
| COc1ccc([N+](=O)[O-])cc1N | inactive |
| OCC(CO)(CBr)CBr | inactive |
| Nc1cc(C(=O)O)c(O)c(S(=O)(=O)O)c1 | inactive |
| Oc1ccc2c(c1)OCO2 | inactive |
| c1ccncc1 | inactive |
| CC(=O)OC1CC(C)OC(C)O1 (configuration not stated) | inactive |

| SMILES | Potency |
| --- | --- |
| O=C(OCc1ccccc1)c1ccccc1O | inactive |
| C/C=C/C=C/C=O | inactive |
| CCN(CC)c1ccc2c(C)cc(=O)oc2c1 | inactive |
| c1c[nH]cn1 | inactive |
| c1ccc(SCCSc2ccccc2)cc1 | inactive |
| O=C(O)/C=C/c1ccc(/C=C/C(=O)O)cc1 | inactive |
| CCCCOC(=O)COc1ccc(Cl)cc1Cl | inactive |
| CC(=O)OC(C(=O)c1ccccc1)c1ccccc1 (configuration not stated) | inactive |
| CCCCCCN | inactive |
| CC(=O)Nc1cccc(C)c1 | inactive |
| CCC(Cl)CC(Cl)C(Cl)C(Cl)C(Cl)C(C)Cl (configuration not stated) | inactive |
| COc1ccc(C)cc1N | inactive |
| CCc1ccc(C(c2ccc(CC)cc2)C(Cl)Cl)cc1 | inactive |
| C[C@@H]1CC2(OC(O)[C@]3(C)O[C@H]23)O[C@H]2C[C@@]3(C)[C@@H]4CC[C@H]5C(C)(C)C(O[C@@H]6OC[C@@H](O)[C@H](O)[C@H]6O)CC[C@@]56C[C@@]46CC[C@]3(C)[C@@H]12 (some centres not stated) | inactive |
| O=[N+]([O-])c1ccccc1Nc1ccccc1 | inactive |
| C=CC1CO1 (configuration not stated) | inactive |
| COc1cc(-c2ccc(N=C=O)c(OC)c2)ccc1N=C=O | inactive |
| CCOC(=O)C1OC1c1ccccc1 (configuration not stated) | inactive |
| COc1ccc(C(=O)Nc2ccccc2)cc1[N+](=O)[O-] | inactive |

Assay: Cellular Toxicity (caspase-3) BJ (AID 658)
Settings: BJ fibroblasts, luminescence; Potency: caspase-3 activation; series mostly up to 91.7 µM
In short: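 Caspase-Glo 3/7 luminescence, read 1 hr after reagent at room temperature, in normal BJ fibroblasts exposed 16 hours at 37 °C. AC50 values from Hill-equation concentration-response, scaled between DMSO basal and 10 uM staurosporine as 100%.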

| SMILES | Potency |
| --- | --- |
| CCCCCCc1ccc(-c2ccc(C#N)cc2)cc1 | inactive |
| Nc1cnn([C@@H]2O[C@H](CO)[C@@H](O)[C@H]2O)c(=O)n1 | inactive |
| CC(C)OCC1CO1 (configuration not stated) | inactive |
| CCCCNCC | inactive |
| O=c1[nH]ncc2ccccc12 | inactive |
| Nc1ccc2c(c1)C(=O)c1ccccc1C2=O | inactive |
| c1ccc2c(c1)ccc1ccccc12 | inactive |
| Nc1ccc(N=Nc2ccccc2)c(N)c1 | inactive |
| Cc1ccc(C(=O)O)cc1[N+](=O)[O-] | inactive |
| COc1ccc([N+](=O)[O-])cc1N | inactive |
| Nc1cc(C(=O)O)c(O)c(S(=O)(=O)O)c1 | inactive |
| c1ccncc1 | inactive |
| O=C(OCc1ccccc1)c1ccccc1O | inactive |
| C/C=C/C=C/C=O | inactive |
| CCN(CC)c1ccc2c(C)cc(=O)oc2c1 | inactive |
| c1c[nH]cn1 | inactive |
| c1ccc(SCCSc2ccccc2)cc1 | inactive |
| O=C(O)/C=C/c1ccc(/C=C/C(=O)O)cc1 | inactive |
| CCCCOC(=O)COc1ccc(Cl)cc1Cl | inactive |
| CCC(Cl)CC(Cl)C(Cl)C(Cl)C(Cl)C(C)Cl (configuration not stated) | inactive |
| CCc1ccc(C(c2ccc(CC)cc2)C(Cl)Cl)cc1 | inactive |
| C=CC1CO1 (configuration not stated) | inactive |
| COc1cc(-c2ccc(N=C=O)c(OC)c2)ccc1N=C=O | inactive |
| COc1ccc(C(=O)Nc2ccccc2)cc1[N+](=O)[O-] | inactive |
